Screening results as filed in PubChem BioAssay.
Sm TGR inh: inhibitors of Schistosoma mansoni thioredoxin glutathione reductase; purified TGR, DTNB reduction, TNB absorbance 405 nm; Potency, µM (doses to about 114 µM), for the others: at the highest dose activity change, negative = inhibition, hits mostly inhibitors; Q962Y6; 360,000 tested, 3% active; also: % is scaled to controls: 0 for no effect and ±100 for the full control effect; nearly all actives have a fitted effect of over 60% in size
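First, TGR (20 nM dispensed) and NADPH were mixed with compound. Second, a 15 min room-temperature incubation followed. Third, further NADPH and then DTNB were added to start the reaction. Finally, TNB absorbance was monitored kinetically.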
NS1 inh: inhibitors of influenza NS1 protein function | Potency, µM (doses to about 46.1 µM), without a hit: at the top dose activity, positive = more growth | 270,000 tested, 0.4% active; calls by dose curve; also: actives are rising curves; nearly all actives have a fitted effect of over 50% in size
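Read-out: OD600 growth recovery of NS1-expressing budding yeast. Cells grown overnight at 30C in -URA glucose medium, washed, resuspended and diluted 1:100 in 2% galactose assay medium, pH 6.0. Same strain lacking NS1 served as positive control.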
Pf growth 96h: P. falciparum growth inhibition at 96 hour, primary screen for plastid delayed-death inhibitors. Potency, µM (series often up to 28.7 µM), for the others: at the top dose activity change, negative = inhibition, usual class: inhibitors. P. falciparum luciferase reporter growth, 96 h. AID 504834. 320,000 tested, 6.9% active; also: % is scaled to controls: 0 for no effect and ±100 for the full control effect
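Luminescence readout: decreased luciferase signal marks inhibited growth of reporter-expressing P. falciparum in infected red cells (2% hematocrit, 0.05% parasitemia final), exposed to compound two generations (96 h, 37 C, 5% CO2).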
Pf growth 48h: inhibits P. falciparum growth in the first generation, 48 h; P. falciparum luciferase growth in erythrocytes, 48 h; AID 504832; 310,000 tested, 5.9% active; Potency, µM (series often up to 28.7 µM), for inactives: at the highest dose activity change, negative = inhibition, usual class: inhibitors; also: % is scaled to controls: 0 for no effect and ±100 for the full control effect
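Cell-based growth assay: transgenic P. falciparum expressing firefly luciferase, cultured in red cells within RPMI 1640 containing 0.5% w/v Albumax, 24 mM bicarbonate and gentamycin. A drop in luciferase activity indicates inhibition.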
AMA1 RON2 block: disrupts binding of P. falciparum AMA1 to RON2 | AlphaScreen AMA1-biotinylated RON2 peptide binding | Potency, µM (top dose mostly 58.2 µM), inactives show at the top dose activity change, negative = inhibition, hits mostly inhibitors | 360,000 tested, 0.2% active | AID 720542;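 also: 0% = vehicle wells and -100% = peptide control; nearly all actives have a fitted effect of over 45% in size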
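AMA1 (3D7) with his tag at 25 nM final met compounds first, then biotinylated RON2 peptide at 25 nM; detection used donor plus acceptor beads, 10 µg/mL apiece, read by AlphaScreen after 30 min at room temperature.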
The depositor's hits bear a star; ? = inconclusive; . = no result given. This is a sample that favours compounds with a hit; in the whole collection about 11% have one here. Unless noted, calls follow the shape of the dose curve; as a rule, active = well fitted curve in the direction sought with a large enough effect; inconclusive = small, poorly fitted or top-dose-only effect, or another doubt; inactive = no such curve, though single readings can be large; an effect the other way counts as inactive or inconclusive. Potency is read from the fitted curve at half-maximal effect.

SMILES	Sm TGR inh	NS1 inh	Pf growth 96h	Pf growth 48h	AMA1 RON2 block
O=C(CN1CCN(C(=O)c2ccco2)CC1)N1CCc2[nH]c3ccccc3c2C1	20µM*	2%	-12%	7%	-11%
CC(C)c1ccc(NC2CCCN(C(=O)c3cc(C(C)C)nc(N)n3)C2)cc1 (stereo not given)	-20%	9%	15µM*	14%	-10%
O=C(Nc1ccc([N+](=O)[O-])cn1)c1cc(-c2cccc(Br)c2)nc2ccccc12	5%	10%	-2%	3.7µM*	-24%
O=C(CCNc1ccc(F)cc1)c1ccco1	4µM*	-8%	?	5%	-3%
COc1ccccc1-c1c(NC(=O)c2ccco2)n(C)c2ccccc2c1=O	-7%	6%	-2%	-2%	-13%
CCN(CC)CCNC(=O)c1cc(-c2cccnc2)nc2ccc(S(=O)(=O)N3CCC(C)CC3)cc12	-10%	6%	13µM*	?	-2%
CCOC(=O)N1CCN(C(=O)CCn2nc(-c3ccccc3)ccc2=O)CC1	1%	15%	-4%	34%	4%
CC1(C2CC2)NC(=O)N(CC(=O)N2CCN(S(=O)(=O)c3ccc(F)c(F)c3)CC2)C1=O (stereo not given)	-12%	.	?	?	-24%
O=C(Nc1ccc(N2CCOCC2)cc1)c1nc2ccccc2s1	0%	4%	227%	-26%	8%
COc1ccc(C(CCNCc2ccc(N(C)C)cc2)c2ccccc2OC)cc1 (stereo not given)	-8%	-1%	?	?	13µM*
COC(=O)[C@H]1[C@H]2C[C@@H]3c4[nH]c5cc(OC)ccc5c4CCN3C[C@H]2C[C@@H](OC(=O)c2cc(OC)c(OC)c(OC)c2)[C@@H]1OC	-21%	?	1.7µM*	1.5µM*	-14%
C/C(=N\NC(=O)c1cc(C)nc2ccccc12)c1ccccn1	1%	.	3.3µM*	3.7µM*	-83%
CCCCN1C(=O)/C(=C/C=C2\SCCN2C)SC1=S	-21%	.	-1%	183%	10µM*
COc1cc2c3c(c1)c(N=NC(N)=S)c(O)n3C(C)(C)C=C2C	0%	-3%	6.6µM*	10µM*	20%
CCS(=O)(=O)NC(C)C(c1cccs1)N1CCN(c2ccc(F)cc2)CC1 (stereo not given)	5%	-8%	7%	-1%	-6%
CCN(c1ccccc1)S(=O)(=O)c1ccc(OC)c(NC(=O)C2=NN(c3ccccc3)C(=O)CC2)c1	6%	.	?	12µM*	0%
CCOC(=O)C1CCN(C(=O)CCCn2c(=O)c3cccn3c3cccnc32)CC1	79µM*	9%	?	-3%	3%
N=c1c2c(-c3ccccc3)c(-c3ccccc3)n(Cc3ccccc3)c2ncn1CCO	-10%	-4%	?	4.1µM*	1%
COc1ccc(C2C=CC(=O)CC2)c(OC)c1 (stereo not given)	.	.	.	.	1%
Cc1nc2nc(NCc3ccc(Cl)cc3)[nH]n2c(=O)c1Cc1ccccc1	11%	.	.	.	.
Oc1ccccc1C=NNC(=S)NN=Cc1ccccc1O	.	.	.	.	38%
CC(C)OC(=O)c1c(NC(=O)C2CC=CCC2C(=O)O)sc2c1CCCCC2 (stereo not given)	-23%	?	9.3µM*	-3%	15%
CCCS(=O)(=O)N1CC(=O)N(c2ccccc2C)C(C)(C(=O)NC2CCCC2)C1 (stereo not given)	2%	.	.	.	.
Cc1ccc(-c2cc(C(=O)Oc3ccc(C#N)cc3)no2)cc1	15%	.	.	.	.
Cc1ccc(-c2cc(C#N)c(=O)n(Cc3c(Cl)cccc3Cl)c2)cc1	6%	3%	?	?	4%
SMILES	Sm TGR inh	NS1 inh	Pf growth 96h	Pf growth 48h	AMA1 RON2 block
Nn1c(SCc2ccc(Br)cc2)nnc1-c1ccncc1	6%	-1%	-3%	4%	-1%
CCn1c(SCC(=O)N2CCCc3ccccc32)nnc1-c1c[nH]c2ccccc12	-25%	-37%	7%	?	-8%
COc1ccc(OC)c(N(C(=O)c2ccco2)C(C(=O)NC2CCCC2)c2cc(OC)c(OC)c(OC)c2)c1 (stereo not given)	-12%	-10%	?	?	3%
Cn1c(=O)c2cc(S(=O)(=O)Nc3cccc(F)c3)ccc2n(C)c1=O	7%	1%	15µM*	.	13%
COc1ccccc1C(=O)NCCC(=O)N(C)Cc1ccc(C)o1	0%	-6%	-26%	?	9%
CCCCNC(=O)C1(C)CCCCN1C(=O)c1oc2ccccc2c1C (stereo not given)	.	.	.	.	0%
O=C(NNC(=O)c1cccc(Br)c1)Nc1ccc(Cl)cc1	-9%	7%	-4%	7%	27%
NC(=O)c1c(NC(=O)C2CC=CCC2C(=O)O)sc2c1CCCCC2 (stereo not given)	50µM*	0%	?	0%	20%
Cc1ccc(C(=O)Nc2ccccc2N2CCOCC2)cc1S(=O)(=O)N1CCOCC1	-1%	.	?	13µM*	-2%
Cc1cc(NC(=O)c2ccc3[nH]c(C)c(C)c3c2)ccn1	16%	5%	2.6µM*	2.6µM*	-13%
CC(c1ccccc1)n1ccnc1CO (stereo not given)	.	.	.	.	-2%
O=C(NC(=S)Nc1cccnc1)c1cccs1	10µM*	-2%	?	23%	23%
Cc1ccc(C(=O)O)cc1S(=O)(=O)N1CCOCC1	-16%	-10%	8.3µM*	2%	5%
COc1ccc(CCNC(=O)c2cc3c(=O)n4cccc(C)c4nc3n(Cc3ccco3)c2=N)cc1OC	-4%	?	1.7µM*	13µM*	2%
Cn1c(=O)[nH]c(=O)c2c1nc(N1CCCCC1)n2C/C=N/Nc1ccc(C(=O)O)cc1	-25%	1%	47%	?	-4%
COc1cc(OC)cc(C(=O)Oc2c(CN3CCOCC3)cc(Cl)c3cccnc23)c1	-10%	-3%	0.93µM*	1.5µM*	47%
Cc1ccc(/C=c2\s/c(=C(/C#N)C(=O)N3CCCC3)n(Cc3ccco3)c2=O)s1	5µM*	-10%	20%	?	-13%
Cc1ccc(-c2nc3nc(C)cc(N4CCN(c5cccc(C)c5C)CC4)n3n2)cc1	56µM*	.	.	.	.
O=C(Cn1cnc([N+](=O)[O-])c1)c1ccc(Cl)cc1	-8%	.	68%	25%	7%
O=C(Nc1cccc(C(F)(F)F)c1)c1ccc(Cn2cc(Br)cn2)o1	-23%	-108%	14%	31%	0%
CS(=O)(=O)N(CC(=O)NCCSCc1c(F)cccc1Cl)c1ccc2c(c1)OCO2	0%	-10%	-1%	12µM*	2%
CCN(CC)CCCN=Cc1c(O)n(-c2cccc(C)c2)c(=O)c2ccccc12	-13%	0%	19%	-6%	18%
COc1ccc(OC)c(CCNC(=O)CC2Oc3ccc(C)cc3NC2=O)c1 (stereo not given)	90%	4%	10µM*	.	14%
COC(=O)N1C(=O)[C@](c2ccc(Cl)cc2)(C(C)C)N1C(=O)OC	10µM*	-15%	9%	-1%	0%
CC1CCN(S(=O)(=O)c2ccc3c(c2)oc(=O)n3C)CC1	-4%	2%	0.47µM*	-8%	-5%
COC(=O)N1C(=O)[C@](c2ccccc2)(C2CCCC2)N1C(=O)OC	20µM*	-4%	-8%	17%	-3%
O=C(O)C1CCCN(C(=O)c2cccc3ccccc23)C1 (stereo not given)	2%	-8%	16%	23%	-6%
